Inconclusive results are not listed. A number with no mark means an inactive call. Activity calls are given as the source filed them. The call rests on the fitted dose curve; in most records, active means well fitted cell-killing curve with a large enough effect; inconclusive means small, poorly fitted or top-dose-only effect; inactive means flat fitted curve, though single readings scatter.
On the % scale 0 is the no-effect control and ±100 the full control effect; potency means the concentration at half of the fitted maximal effect.

A short description of the assay: Cellular viability qHTS for adrenocortical cancer (ACC) cell line SW-13 (AID 1963989). Further: nearly all actives have a fitted effect of over 65% in size.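 On activity (max response): cells grown in serum-free medium with ITS supplement.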 The conditions noted are these: SW-13 ACC cells viability, CellTiter-Glo, 48 h; activity (max response): stronger effect = lower value. The gist of the method:
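Compound titrations (up to 46 uM final, in DMSO) were applied to SW-13 cells for 48 h at 37C/5% CO2. Reading used CellTiter-Glo after 20 min at room temperature; fitted curves yielded IC50 and efficacy.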
A general note: In qHTS, concentration-response curves come from the screen itself.
For the compound `CCOC(=O)c1ccc(O)c(O)c1`, the activity (max response) is -9.67%.

On to `CC(C)(c1ccc(OCC(O)CO)cc1)c1ccc(OCC(O)CCl)cc1` (centres undefined), for which the activity (max response) was -21.2%.

`CCOc1cc(/C=C2/C(=O)N(c3ccccc3)N=C2C)cc(Cl)c1OCC(=O)OC`: the activity (max response) is -5.72%.

With `CC(=O)OC(C)OC(=O)C(C)c1ccc(-c2ccccc2)c(F)c1` (centres undefined), the activity (max response) was 9.22%.

Turning to `OC[C@H]1O[C@@H](Oc2cc(O)cc(/C=C/c3ccc(O)cc3)c2)[C@H](O)[C@@H](O)[C@@H]1O`, the activity (max response) was 7.59%.

For `CN(C)N(C)C(=O)[C@@]1(Cc2ccccc2)CCCN(C(=O)[C@@H](Cc2c[nH]c3ccccc23)NC(=O)C(C)(C)N)C1`, the activity (max response) was -15.4%.

With `O=C(O)P(=O)(O)O`, the activity (max response) is 10.2%.

With `NCc1ccccc1Sc1ccccc1CO`, the activity (max response) was -6.09%.

In the case of `COCCNCc1ccc(-c2cc3nccc(Oc4ccc(NC(=O)C5(C(=O)Nc6ccc(F)cc6)CC5)cc4F)c3s2)nc1`, the Potency is 3.55 µM (active).

For the origin of these results see PubChem BioAssay (NCATS).
